IL-1B inflam inh = inhibitors of inflammasome signaling (IL-1 beta secretion); THP-1 LPS/ATP IL-1B secretion, AlphaLISA, 16 h; stronger effect = lower value; activity change, % at 57.5 µM; 360,000 tested, 4.7% active; in the data active = activity change below about -50%; inconclusive = mostly about -30% to -49%
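THP-1 cells pretreated 1 hr with compounds (up to 57.5 uM final), then stimulated with LPS (250 ng/mL final) plus ATP (1.25 mM final); secreted IL-1B measured by AlphaLISA after 16 hr, decreased signal indicating inhibition.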
DT40 TDP1 no CPT = qHTS for Inhibitors of human tyrosyl-DNA phosphodiesterase 1 (TDP1): qHTS in cells in absence of CPT; DT40 Tdp1-/- hTDP1 cells, no CPT, ATP luminescence, 48 h; Potency, µM (series often up to 46.2 µM), for the others: at the highest dose activity change, negative = growth inhibition, actives largely listed as inhibitors; 420,000 tested, 15% active; also: potency is read from the fitted curve at half-maximal effect; nearly all actives have a fitted effect of over 55% in size
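Growth of hTDP1-complemented DT40 Tdp1-knockout cells is measured by ATP luminescence after at least 48 hr compound exposure at 37 °C, with DMSO substituting for the 20 nM CPT used in the parallel screen.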
HT1080 IDH1KD tx = kills HT-1080 cells with IDH1 knockdown | 360,000 tested, 2% active | Potency, µM (series often up to 46.1 µM), for inactives: top-dose activity, negative = toxicity, hits mostly cytotoxic | HT-1080 IDH1 knockdown viability, ATP luminescence, 48 h | AID 686971;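 also: potency is read from the fitted curve at half-maximal effect; 0% = DMSO wells and -100% = cell-free medium wells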
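Knockdown cells (IDH1KD HT-1080) received compounds 2 h after plating at 750 cells/well and were kept 48 h at 37 °C in 5% FBS RPMI. A CellTiter-Glo luminescence read gave % activity for curve fitting.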
ALOX12 inh = inhibitors of human 12S-lipoxygenase ALOX12; 580,000 tested, 1.1% active; P18054; purified 12hLO, xylenol orange hydroperoxide absorbance; Potency, µM (highest dose often 108 µM), without a hit: top-dose activity change, negative = inhibition, actives largely listed as inhibitors; AID 1671190; also: potency is read from the fitted curve at half-maximal effect
Target sequence (P18054 whole entry, looked up): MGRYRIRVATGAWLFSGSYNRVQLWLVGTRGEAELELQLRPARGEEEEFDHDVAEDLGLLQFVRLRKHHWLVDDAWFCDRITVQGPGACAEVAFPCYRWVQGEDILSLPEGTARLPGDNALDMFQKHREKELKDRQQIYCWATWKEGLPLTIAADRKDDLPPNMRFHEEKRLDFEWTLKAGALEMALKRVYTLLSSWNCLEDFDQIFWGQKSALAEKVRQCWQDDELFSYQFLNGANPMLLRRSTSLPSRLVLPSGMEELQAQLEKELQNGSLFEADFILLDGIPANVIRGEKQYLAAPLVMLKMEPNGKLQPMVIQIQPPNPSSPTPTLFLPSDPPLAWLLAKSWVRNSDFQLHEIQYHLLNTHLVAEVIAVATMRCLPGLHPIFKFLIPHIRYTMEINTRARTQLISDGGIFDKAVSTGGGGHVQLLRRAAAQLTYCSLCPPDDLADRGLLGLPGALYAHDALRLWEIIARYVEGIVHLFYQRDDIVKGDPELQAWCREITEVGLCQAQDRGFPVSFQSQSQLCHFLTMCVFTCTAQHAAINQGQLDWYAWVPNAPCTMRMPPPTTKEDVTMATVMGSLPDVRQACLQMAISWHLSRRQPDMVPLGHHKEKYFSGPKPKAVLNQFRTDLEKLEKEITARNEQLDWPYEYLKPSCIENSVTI
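Hydroperoxide product was detected by ferrous iron/xylenol orange as the 573 to 405 nm absorbance ratio. Arachidonic acid at 40 uM (final) was turned over for 30 min at room temperature by 150 nM human 12hLO, pH 7.0 Hepes buffer, after 15 min compound preincubation.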
HT1080NT lethal = kills 2HG-producing HT-1080-NT fibrosarcoma cells | HT-1080-NT fibrosarcoma viability, CellTiter-Glo ATP luminescence, 48 h | Potency, µM (series often up to 46.1 µM), for inactives: at the top dose activity, negative = less viability, usual class: cytotoxic | 360,000 tested, 1.6% active;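 also: NT is the 2HG producing partner of a matched IDH1 knockdown line; potency is read from the fitted curve at half-maximal effect; 0% = DMSO-treated cells and -100% = media-only wells without cells; nearly all actives have a fitted effect of over 55% in size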
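Read-out is CellTiter-Glo luminescence after 10 minutes at room temperature, following 48 hours' compound treatment of HT-1080-NT cells (750 cells/well, RPMI, 5% FBS, 37 degrees C).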
TDP1 cell CPT = growth inhibition of DT40 Tdp1-/-;hTDP1 cells with camptothecin (screen for TDP1 inhibitors); chicken DT40 Tdp1-/-;hTDP1 cells + 20 nM CPT, ATP luminescence, 48 h; Potency, µM (highest dose often 46.2 µM), for the others: at the top dose activity change, negative = growth inhibition, hits mostly inhibitors; 420,000 tested, 12% active; also: potency is read from the fitted curve at half-maximal effect; nearly all actives have a fitted effect of over 55% in size
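Chicken DT40 Tdp1-/- cells stably complemented with human TDP1 were seeded at 400 cells/well in medium containing 20 nM camptothecin, exposed to pin-transferred compounds, and grown at 37 °C for at least 48 hr. Viability was read as ATP luminescence.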
* hit, by the source's call; [ ] = remark or other dose. The entries come from a sample that favours hits as a whole. Unless noted, calls follow the shape of the dose curve; as a rule, active = well fitted curve in the direction sought with a large enough effect; inconclusive = small, poorly fitted or top-dose-only effect, or another doubt; inactive = no such curve, though single readings can be large; an effect the other way counts as inactive or inconclusive. Unless noted, % is scaled to controls: 0 for no effect and ±100 for the full control effect.

Results for COc1ccccc1CN1C[C@H]2[C@H](C1)[S+](=O)([O-])C(C)(C)C(=O)N2Cc1ccccc1 ?
ALOX12 inh: -26%[176 µM]

Results for Cc1noc(C)c1S(=O)(=O)N1CCCCC1c1nc(CCOCC2CCCC2)no1 (stereo not given) ?
ALOX12 inh: 19%

What do the screens show for `CCn1c(C)c(C(C)=O)c(N2CCN(C(c3ccccc3)c3ccccc3)CC2)nc1=S`?
IL-1B inflam inh: -185*; DT40 TDP1 no CPT: 6.5µM*; HT1080 IDH1KD tx: inconclusive; ALOX12 inh: -27%; HT1080NT lethal: inconclusive; TDP1 cell CPT: 9.2µM*

What do the screens show for `COC(=O)c1ccc(Cl)c(NC(=O)c2cccc([N+](=O)[O-])c2C)c1`?
IL-1B inflam inh: -2; DT40 TDP1 no CPT: -18%; HT1080 IDH1KD tx: -11%; ALOX12 inh: -8%; HT1080NT lethal: -7%; TDP1 cell CPT: -9%

How did O=S(=O)(c1ccccc1)N1N=C(c2ccc(Cl)cc2)CC1c1ccc2nccnc2c1 (stereo not given) do in these assays?
ALOX12 inh: -11%

How did Cc1ccc(CNC(=O)c2ccc(-c3nc(CS(=O)(=O)c4ccc(C)cc4)c(C)o3)cc2)cc1 do in these assays?
DT40 TDP1 no CPT: 7.3µM*; ALOX12 inh: -28%; TDP1 cell CPT: 13µM*

What do the screens show for `Cc1ccc(NC2(c3nnnn3-c3c(C)cccc3C)CCCCC2)cc1`?
IL-1B inflam inh: -5; DT40 TDP1 no CPT: 23µM*; HT1080 IDH1KD tx: -13%; ALOX12 inh: -1%; HT1080NT lethal: 3%; TDP1 cell CPT: inconclusive

Results for CC1Cc2ccccc2N1CC(=O)NC(=O)NC1CCCCC1 (stereo not given) ?
IL-1B inflam inh: 35; DT40 TDP1 no CPT: -17%; HT1080 IDH1KD tx: -3%; ALOX12 inh: inconclusive; HT1080NT lethal: 6%; TDP1 cell CPT: 18µM*

What do the screens show for `C[C@H]1NC(=O)[C@]2(C)[C@@H](c3ccccc3)[C@H]3COc4ccccc4[C@@H]3N2C1=O`?
IL-1B inflam inh: 0; DT40 TDP1 no CPT: -14%; HT1080 IDH1KD tx: 6%; ALOX12 inh: -14%; HT1080NT lethal: 14%; TDP1 cell CPT: 0%

How did Oc1c(Cl)cc(Cl)cc1/C=N/Nc1ncc(Br)cn1 do in these assays?
IL-1B inflam inh: 10; DT40 TDP1 no CPT: 1.3µM*; HT1080 IDH1KD tx: inconclusive; ALOX12 inh: 27%; HT1080NT lethal: inconclusive; TDP1 cell CPT: 1.2µM*

How did O=C1NC(=NC2CCCCC2)C2(CCN(CC3CC3)CC2)N1c1cccnc1 do in these assays?
ALOX12 inh: 8%[6.33 µM]

How did Cc1ccc(CN2C(=O)N(c3ccccc3)C(=O)C2CC(=O)Nc2ccccc2)cc1 (stereo not given) do in these assays?
DT40 TDP1 no CPT: inconclusive; ALOX12 inh: 6%; TDP1 cell CPT: -22%

How did CCC(=O)N1CCOc2ccc(CN3CCCCC3)cc2C1 do in these assays?
ALOX12 inh: 29%

Results for Cc1noc2ncnc(N3CCCC(C(=O)Nc4cccc(C(F)(F)F)c4)C3)c12 (stereo not given) ?
DT40 TDP1 no CPT: 18µM*; ALOX12 inh: -3%; TDP1 cell CPT: 15µM*

What do the screens show for `CCCC1CCC(c2ccc(C(=O)NN)cc2)CC1` (stereo not given)?
IL-1B inflam inh: 26; DT40 TDP1 no CPT: 29µM*; HT1080 IDH1KD tx: -19%; ALOX12 inh: -19%; HT1080NT lethal: -24%; TDP1 cell CPT: 29µM*

What do the screens show for `COc1ccc(-c2noc(CSc3nnc(C)n3-c3ccc(OC)cc3)n2)cc1`?
DT40 TDP1 no CPT: inconclusive; ALOX12 inh: -24%; TDP1 cell CPT: -19%

How did COc1cccc(N2CC(C(=O)Nc3nnc(SCCN4CCOCC4)s3)CC2=O)c1 (stereo not given) do in these assays?
IL-1B inflam inh: 34; DT40 TDP1 no CPT: 8%; HT1080 IDH1KD tx: 6%; HT1080NT lethal: 23%; TDP1 cell CPT: -1%

Results for CC(OC(=O)c1ccc2c(c1)OCO2)C(=O)NC1CCCCC1 (stereo not given) ?
IL-1B inflam inh: 0; DT40 TDP1 no CPT: inconclusive; HT1080 IDH1KD tx: -2%; ALOX12 inh: -7%; HT1080NT lethal: -5%; TDP1 cell CPT: inconclusive

How did CN(C)CCOc1nc(-c2ccccc2)nc2c1oc1ccccc12 do in these assays?
IL-1B inflam inh: -99*; DT40 TDP1 no CPT: 23µM*; HT1080 IDH1KD tx: -2%; ALOX12 inh: 40%; HT1080NT lethal: inconclusive; TDP1 cell CPT: inconclusive

What do the screens show for `Cc1cc(C(=O)Nc2ccc3c(c2)CCC3)cs1`?
ALOX12 inh: 31%

What do the screens show for `Clc1ccc(-c2nc3ccc(Br)cn3c2Cc2ccccc2)cc1`?
IL-1B inflam inh: 18; DT40 TDP1 no CPT: 21µM*; HT1080 IDH1KD tx: 2%; ALOX12 inh: inconclusive; HT1080NT lethal: 8%; TDP1 cell CPT: 23µM*

How did C=CCC[C@@H](Cc1ccc(F)cc1)C(=O)OC[C@H](C)NC(=O)[C@@H](CC=C)CC(=O)N(CCO)Cc1ccccc1 do in these assays?
IL-1B inflam inh: inconclusive; DT40 TDP1 no CPT: 21µM*; HT1080 IDH1KD tx: -17%; ALOX12 inh: -5%; HT1080NT lethal: -14%; TDP1 cell CPT: inconclusive

Results for CC(C)C(=O)Nc1ccc(NC(=O)Nc2cccc(Cl)c2)cc1 ?
ALOX12 inh: -4%

Results for Cc1cccc(N2CCN(C(=O)c3ccc4c(c3)OCCO4)CC2C)c1 (stereo not given) ?
IL-1B inflam inh: 15; DT40 TDP1 no CPT: -2%; HT1080 IDH1KD tx: 13%; ALOX12 inh: 68%; HT1080NT lethal: 15%; TDP1 cell CPT: 30%

How did COc1ccc(C(=O)N2CCN(C(=O)c3nnn4c3COC(c3ccc(C)cc3)C4)CC2)cc1 (stereo not given) do in these assays?
ALOX12 inh: 15%

What do the screens show for `Cc1ccc(CCNc2nc3ccccc3c3nc(-c4ccccc4)nn23)cc1`?
DT40 TDP1 no CPT: inconclusive; ALOX12 inh: -17%; TDP1 cell CPT: inconclusive

Results for COc1ccc(NC(=O)C2(C)Cc3c(-c4ccccc4)ccnc3O2)cn1 (stereo not given) ?
IL-1B inflam inh: 64; DT40 TDP1 no CPT: 6.5µM*; HT1080 IDH1KD tx: inconclusive; ALOX12 inh: -19%; HT1080NT lethal: inconclusive; TDP1 cell CPT: 5.8µM*

High-throughput results from PubChem.
